Screening results deposited in PubChem by several laboratories.
Only some compounds are listed: those with a hit (about 2.8% of all), similar ones and a draw of the others.
PP1 counter = PP1-alpha phosphatase inhibitors, primary screen, counter-screen for PP5 inhibitor project, biochemical, fluorescence, OMFP substrate, single point. 320,000 tested, 0.9% active. Serine/threonine-protein phosphatase PP1-alpha catalytic subunit (Homo sapiens), P62136. inhibition, % at 6.7 µM. purified PP1alpha;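 active means inhibition above the mean inhibition of all tested compounds plus 3 SD, computed separately for each screening campaign, cut at about 15% in these data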
IDE cell activ = human IDE activators in live cells, primary screen, fluorescence polarization, HEK cells, FAbeta-B substrate; Insulin-degrading enzyme (Homo sapiens), P14735; FAbeta-B cleavage; 0% vehicle, 100% cell-free pure enzyme wells; activation, % at 5.96 µM; 340,000 tested, 0.073% active;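 active means activation above the mean of all tested compounds plus 3 SD, set per screening campaign, cut at about 17% in these data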
SKKanGAS inh = S. pyogenes SKKanGAS growth inhibitors in kanamycin, primary screen, streptokinase expression inhibitor project, SKKanGAS strain, BacTiter-Glo luminescence | 6 h | inhibition, % at 7.5 µM | 300,000 tested, 1.3% active | AID 1662, 2009;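 active means mean replicate score, as percent of positive control median, at least 50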;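 further: strain carries kanamycin resistance gene driven by streptokinase promoter and grows in 40 µg/ml kanamycin; loss of luminescence reflects streptokinase promoter inhibition or plain growth inhibition; 0% = median of DMSO wells and 100% = positive control at its reference dose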
IDE inh = human IDE inhibitors in live cells, primary screen, fluorescence polarization, HEK cells, FAbetaB substrate; Insulin-degrading enzyme (Homo sapiens), P14735; FAbetaB cleavage; inhibition, % at 5.59 µM; 320,000 tested, 0.41% active;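 active means percent inhibition above the average of all tested compounds plus 3 SD, set per screening campaign, cut at about 16% in these data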;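 further: IDE supplied by intact live HEK cells; FP after avidin binding of uncleaved biotin substrate so inhibition keeps polarization high; 0% = DMSO wells and 100% = 60 µM reference IDE inhibitor Ii1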
PP5 primary = PP5 phosphatase inhibitors, primary screen, biochemical, fluorescence; purified PP5c, OMFP substrate fluorescence; inhibition, % at 6.7 µM; 320,000 tested, 0.18% active; AID 1987, 2009;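 active means inhibition above the campaign's mean inhibition across all tested compounds plus 3 SD, cut at about 9.5% in these data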;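 further: 0% = DMSO only and 100% = 100 µM cantharidin control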
Target sequence (P53041 whole entry, looked up): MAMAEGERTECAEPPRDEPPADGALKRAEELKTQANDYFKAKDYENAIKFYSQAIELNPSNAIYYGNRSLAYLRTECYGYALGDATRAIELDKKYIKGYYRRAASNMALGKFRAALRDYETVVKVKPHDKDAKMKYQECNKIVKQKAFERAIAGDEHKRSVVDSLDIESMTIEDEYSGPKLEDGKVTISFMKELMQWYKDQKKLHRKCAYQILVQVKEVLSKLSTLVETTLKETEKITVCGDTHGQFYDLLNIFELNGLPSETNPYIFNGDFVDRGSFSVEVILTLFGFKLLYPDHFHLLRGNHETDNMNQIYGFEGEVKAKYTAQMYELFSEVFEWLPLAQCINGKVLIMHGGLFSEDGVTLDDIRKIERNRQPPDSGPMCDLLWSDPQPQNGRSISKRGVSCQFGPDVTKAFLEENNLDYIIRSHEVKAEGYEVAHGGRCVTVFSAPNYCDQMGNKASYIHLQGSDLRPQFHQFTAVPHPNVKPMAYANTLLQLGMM
Exocytosis inh = LAMP-1 surface exposure blockers, TALL-104 cells – cell-based, flow cytometry, MLPCN library, primary screen | AID 651702, 2012 | 360,000 tested, 0.66% active | inhibition, % at 10 µM | TALL-104 LAMP-1 surface exposure; cells stimulated with thapsigargin and PMA;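 active means inhibition above about 55%, limit read from the data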
PP1 inh confirm = PP1 phosphatase inhibitors, confirmation, biochemical, fluorescence, OMFP substrate, triplicate. shares compounds with PP1 counter. purified PP1alpha. inhibition, % at 6.7 µM. 1,900 tested, 52% active. AID 2358, 2010;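 active means mean PP1 inhibition above a set limit taken from the earlier primary screen, cut at about 15% in these data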
PP5 inh counter = PP5 phosphatase inhibition by PP1 hits, confirmation, counter-screen for PP1 inhibitor project, biochemical, fluorescence, triplicate | 1,900 tested, 4% active | shares compounds with PP1 counter | inhibition, % at 6.7 µM | purified PP5c, OMFP fluorescence;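 active means mean PP5 inhibition over triplicate wells above about 9.5% taken from the earlier PP1 screen, limit read from the data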
Active calls of the source: *; · = no result shown; ! = not confirmed by another sample.

SMILES	PP1 counter	IDE cell activ	SKKanGAS inh	IDE inh	PP5 primary	Exocytosis inh	PP1 inh confirm	PP5 inh counter
O=C(O)C1C2CCC(O2)C1C(=O)Nc1ccc(F)c(Cl)c1 (stereo not given)	66*	1	0	1	71*	-3	10	19*
Cc1sc(NC(=O)CSc2n[nH]c(N)n2)c(C#N)c1C	·	5	·	·	·	18	·	·
O=C(O)CN1C(=O)/C(=C\c2ccccc2OCc2ccc(F)cc2)SC1=S	9	3	21	6	2	-5	·	·
OCCC1CN(CCCc2ccccc2)CCN1Cc1ccccc1 (stereo not given)	-3	3	-7	-4	2	0	·	·
Cc1c(/C=N/NC(=O)CNc2ccccc2)c2ccccn2c1C(=O)c1ccc(Cl)cc1	21*	5	23	0	5	1	6	0
C/C=C\C=C/C(=O)Nc1cccc(C2=NOC3(C2)C[C@@H](C(N)=O)N(C(=O)/C=C/C=C\C)C3)c1 (stereo not given in full)	31*	-3	10	9	4	21	14	-1
COc1ccc(-c2sc3cc(OC)c(OC)cc3c2-c2ccc(O)cc2)cc1	·	2	·	-2	·	31	·	·
O=c1oc2ccc3ccccc3c2cc1-c1nnc(-c2ccccc2)o1	-4	2	8	8	3	1	·	·
Cn1c2ccccc2c2cnn(CC(=O)Nc3ccc(Cl)cc3)c(=O)c21	18*	8	-7	1	1	1	14	0
COc1cccc2cc(C(=O)C3=C(O)C(=O)N(CCN4CCOCC4)C3c3ccc(C(C)(C)C)cc3)oc12 (stereo not given)	21*	-2	21	-1	4	-3	27*	1
c1ccc(COc2ccc(-c3sc(Nc4ccccc4)n[n+]3-c3ccccc3)cc2)cc1	20*	·	-1	4	5	·	5	-1
CCN1/C(=C/C=C/c2sc3ccccc3[n+]2CC)Sc2ccccc21	18*	-2	89*	8	6	75*	-8	9
Oc1cccc(Nc2c3ccccc3nc3ccccc23)c1	-1	0	4	-5	1	28	·	·
O=C(c1cc(-c2ccc(Br)cc2)nc2ccccc12)N1CCC1	20*	3	-2	3	0	3	-23	-4
O=C(N/N=C/c1cc2ccccc2nc1Cl)/C(=C/c1cccs1)NC(=O)c1ccccc1	18*	0	12	14	1	1	7	-1
O=C(NCC(=O)N(c1cccnc1)C(C(=O)NC1CCCC1)c1ccccc1F)c1ccco1 (stereo not given)	2	0	-2	-2	-1	5	·	·
COC(=O)C1=C(C)N(Cc2ccccc2)C(=NCc2cccc(C(F)(F)F)c2)N[C@H]1c1cccc(F)c1	18*	24*	20	-2	5	-6	-4	3
CCCOc1ccc(C2C3=C(Nc4nc(N)[nH]c(=O)c42)c2ccccc2C3=O)cc1 (stereo not given)	19*	-2	23	7	-1	0	17*	3
N[C@@H](Cc1cc(I)c(Oc2ccc(O)c(I)c2)c(I)c1)C(=O)O	28*!	-1	62*!	0	1	2	15	-6
COc1ccc(-c2cc(C(=O)NNC(=S)NC(=O)c3c(-c4ccccc4)noc3C)[nH]n2)cc1	18*	0	93*	4	2	-4	17*	-1
O=[N+]([O-])c1ccccc1S(=O)(=O)Nc1cccnc1	0	3	-1	-3	6	-6	·	·
